# Shown are actives, neighbours in structure and some others; about 1.5% of the full set was active somewhere.
# Akt phos inh: Akt phosphorylation inhibition; actives 0.32% (n = 360,000); Neuro2A IGF-stimulated pAkt S473 HTRF, 20 min; active compounds read low; AID 651550; activity change, % for hits at 50 µM; in the data active means activity change below about -80%; inconclusive means mostly about -51% to -80%
#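 Neuro2A cells in DMEM with 0.5% FBS, overnight at 37 deg C, given compound at single 50 µM final, then IGF (6 nM final) for 20 min at 37 deg C. Lysed; phospho-Akt Ser473 by HTRF after 24 h, 665/615 ratio.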
# PINK1 expr mod: modulators of PINK1 expression; PINK1 immunofluorescence, high-content cytometry, 24 h; Potency, µM (highest dose often 76.6 µM), actives largely listed as activators; actives 0.2% (n = 410,000); AID 624263; active means well fitted activation curve with a large enough effect; inconclusive means small, poorly fitted or top-dose-only effect; cell line not stated here; further: nearly all actives have a fitted effect of over 65% in size
#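 Stable cell line treated 24 h with compounds at 5 concentrations (CCCP controls), then fixed and immunostained for PINK1 plus nuclear and cell stains; PINK1 immunofluorescence quantified by laser-scanning microplate cytometry.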
# TCR activator: T cell receptor activation; AID 504894; primary human leukocytes, anti-CD3, IL-2 HTRF, 48 h; Potency, µM (highest dose often 9.22 µM), usual class: activators; 330,000 tested, under 10 active
#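 Primary human leukocytes receive a-CD3 beads and test compound and are incubated 48 hr. Secreted IL-2 is then assayed by HTRF, measuring 665nm acceptor emission after 320nm excitation of the europium donor.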
# BRCA1 expr up: BRCA1 expression activation. actives 1.1% (n = 380,000). Potency, µM (series often up to 46.1 µM), hits mostly activators. MCF7-BRCA1-FFLuc reporter, luminescence, 48 h; response scale: scaled: vehicle 0%, 10 µM genistein 100%. AID 624202; further: nearly all actives have a fitted effect of over 80% in size
#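 Quantitative HTS in MCF7 cells stably reporting BRCA1 expression via firefly luciferase. Compound treatment lasts 48 h at 37 °C in phenol-red free MEM. Activation is expressed relative to genistein at 10 microM and DMSO.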
# Numbers stand for hits; 0 = inactive; ? = inconclusive; - = no result shown. Unless noted, the call rests on the fitted dose curve; in most records, active means well fitted curve in the direction sought with a large enough effect; inconclusive means small, poorly fitted or top-dose-only effect, or another doubt; inactive means no such curve, though single readings can be large; an effect the other way counts as inactive or inconclusive.
SMILES,Akt phos inh,PINK1 expr mod,TCR activator,BRCA1 expr up
Cc1cnc(C)c(-c2cc(F)cc3c2OC(CNC(=O)c2cc(Cl)ccc2F)C3)n1 (centres undefined),-,0,-,-
COc1ccc(O)c(/C=N/N2CCCCC2)c1,0,0,0,10µM
COc1ccc(S(=O)(=O)NCc2nc(-c3ccccc3)no2)cc1,-,0,-,-
COc1cccc(OCCCCCCN2CCOCC2)c1,-,0,0,0
CCC(=O)n1nc(-c2ccco2)nc1SCc1ccccc1,0,0,0,?
O=C(CC1CCCCC1)NCc1ccc(Cl)cc1,0,0,0,11.2µM
O=C(Nc1cccc(-c2ccc(N3CCOCC3)nn2)c1)c1ccccc1Cl,0,0,0,2.5µM
Cc1cc(C(=O)NCc2nc(-c3cccc(NC(=O)c4cc(C)oc4C)c3)oc2C)nc(C)n1,-,0,-,-
CC(=O)c1cc(C#N)c(SCC(=O)OC(C)(C)C)nc1C,0,0,0,5.6µM
c1ccc(-n2nnnc2NC2CCCCC2)cc1,0,2.8µM,-,0
CCN1/C(=C/c2ccc3cc(C)cc(C)c3[n+]2CC)Sc2cc(C)ccc21,0,0,0,0
O=C(Nc1ccccc1)c1cc2ccccc2o1,0,0,0,0
CC(OC(=O)c1ccc([N+](=O)[O-])o1)C(=O)Nc1nc(-c2ccc(F)c(F)c2)cs1 (centres undefined),0,0,0,13µM
Nc1c(C(=O)NC2CCCCC2)nsc1C(=O)OCC(=O)NC1CCCCC1,0,0,-,0
COc1ccc(C2=NN(c3ccccc3)C(c3ccc(OC)c(OC)c3)C2)cc1 (centres undefined),0,0,0,10µM
Cc1ccc(CNc2nc(CN3CCN(C=O)CC3)nc3ccccc23)o1,-,0,-,-
O=C(Nc1ccc(CN2CCOCC2)cc1)c1ccc(Cl)cc1,0,0,0,13µM
CC(=O)Nc1cccc(NC(=O)c2cc3ccccc3o2)c1,0,0,0,8.91µM
O=C1NC(c2ccccc2Cl)Nc2ccccc21 (centres undefined),-111%,0,0,0
COc1ccc2c(c1)-c1nc(NC(=O)c3ccco3)sc1CC2,0,0,0,0
O=C(NCCc1nnc2n1CCN(Cc1c(F)cccc1F)CC2)c1ccc(F)cc1,-,0,-,-
CN1C(=O)/C(=C\c2cc(N=Nc3ccccc3)ccc2O)SC1=S,0,40µM,0,0
C=CCn1c(N)c(C(=O)Nc2ccc(C)cc2)sc1=S,0,0,0,1.3µM
CCOC(=O)CNC(=O)c1ccc(SCC)cc1,0,0,0,13µM
CCN1CCS/C1=C/C=C/C1=[N+](CC)CCS1,0,16µM,0,0
SMILES,Akt phos inh,PINK1 expr mod,TCR activator,BRCA1 expr up
COc1ccc(C(=O)NCCN2CCOCC2)c(OC)c1,0,0,0,0
CC(C)C(=O)Nc1cccc(NC(=O)c2cc3ccccc3o2)c1,0,0,0,10µM
CCC(=O)N1CCc2cc(Br)cc(S(=O)(=O)CC(=O)OC)c21,-106.5%,0,0,0
Cc1ccc(-c2[nH]nc(N)c2N=Nc2ccccc2C)cc1,0,0,0,0
Cc1ccc(OCCSCc2nc3ccccc3[nH]2)cc1,-97.6%,0,0,0
O=C(Nc1ccc(F)cc1)C1CC2CCC1C2 (centres undefined),0,0,0,0
CCn1c(-c2cccnc2)nc2cc(NC(=O)COC)cc(C(=O)N3CCOc4ccccc4C3)c21,-,0,-,-
COc1cc(=O)n2c(c1C(=O)N1CCc3ccccc3C1)CCN(Cc1ccc(CO)o1)CC2,-,0,-,-
O=C(Cn1nnc(-c2ccc3c(c2)OCO3)n1)Nc1ccccc1C(=O)O,0,0,0,11µM
COCCNC(=O)CCn1c(=O)oc2ccccc21,-109%,0,0,0
Cc1cc(N/N=C/c2ccc3c(c2)OCO3)nc2ccccc12,0,?,0,13µM
C#CCOC(=O)Nc1cccn(Cc2c(Cl)cccc2Cl)c1=O,-120%,0,0,0
O=C(O)c1ccc2noc(-c3ccccc3)c2c1,0,0,0,4µM
C=CCn1c(=O)n(CCC#N)c(=O)n(CCC#N)c1=O,-99%,0,0,0
Cn1cccc1/C=C1\SC(=O)N(c2ccc(O)cc2)C1=O,0,0,0,10µM
CNS(=O)(=O)c1cn(CC(=O)N2CCN(c3ccccc3OC)CC2)cc1S(=O)(=O)NC,-,0,-,-
CN(C)CCCN(C(=O)c1ccco1)c1nc(-c2ccc(Cl)cc2)cs1,0,0,0,0
